The nature of test [1]: A CellTox Green Cytotoxicity Assay to monitor cytotoxicity in HepG2 cells - 16 hour (AID 1224876). Further: nearly all actives have a fitted effect of over 45% in size. A digest of the protocol: (§1)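 Cytotoxicity was tracked as dead-cell DNA fluorescence in HepG2 cells treated with test compounds at 37 C; each time-point value comes from one kinetic series spanning 0, 8, 16, 24, 32 and 40 h.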
Test [2] is described as follows: qHTS RealTime-Glo MT Cell Viability Assay in HepG2 cells - 32 hour (AID 1224877). Further: nearly all actives have a fitted effect of over 55% in size. In a few lines: (§2)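 HepG2 suspension premixed with RealTime-Glo reagents is plated at 600 cells per well and left 5 h at 37 C/5% CO2. Compounds in DMSO then go in, and bioluminescence reflecting viable cell number is recorded over 40 h.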
(In qHTS, concentration-response curves come from the screen itself.)

Test [3] in a line: A CellTox Green Cytotoxicity Assay to monitor cytotoxicity in HepG2 cells - 24 hour (AID 1224878). Further: nearly all actives have a fitted effect of over 45% in size. Further: potency means the concentration at half of the fitted maximal effect. In a few lines: as §1
A short description of test [4]: A CellTox Green Cytotoxicity Assay to monitor cytotoxicity in HepG2 cells - 40 hour (AID 1224879). Further: nearly all actives have a fitted effect of over 40% in size. In a few lines: as §1
Test [5] in a line: qHTS RealTime-Glo MT Cell Viability Assay in HEK293 cells - 0 hour (AID 1224880). Further: top concentration of the series differs between compounds; nearly all actives have a fitted effect of over 45% in size. A digest of the protocol: (§3)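 Kinetic, non-lysing viability readout. Seed HEK293 (600/well) with reagent, incubate 5 h at 37 C/5% CO2, pin 23 nL compound in DMSO, incubate at 37 C, read luminescence at 0, 8, 16, 24, 32, 40 h.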
A short description of test [6]: A CellTox Green Cytotoxicity Assay to monitor cytotoxicity in HepG2 cells - 32 hour (AID 1224883). Further: nearly all actives have a fitted effect of over 50% in size. In a few lines:
as §1

Test [7] can be described thus: A CellTox Green Cytotoxicity Assay to monitor cytotoxicity in HEK293 cells - 8 hour (AID 1224884). Further: nearly all actives have a fitted effect of over 35% in size. In a few lines: (§4)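 Real-time, in one plate: 600 HEK293 cells/well with dead-cell DNA dye, pinned compound after 5 h, 37 C incubation over 40 h; viable cells give no appreciable fluorescence.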
The nature of test [8]: qHTS RealTime-Glo MT Cell Viability Assay in HepG2 cells - 16 hour (AID 1224885). Further: nearly all actives have a fitted effect of over 50% in size. In a few lines:
as §2

The nature of test [9]: qHTS RealTime-Glo MT Cell Viability Assay in HEK293 cells - 8 hour (AID 1224887). Further: top concentration of the series differs between compounds; nearly all actives have a fitted effect of over 50% in size. In a few lines: as §3
Test [10] in a line: A CellTox Green Cytotoxicity Assay to monitor cytotoxicity in HEK293 cells - 16 hour (AID 1224888). Further: nearly all actives have a fitted effect of over 35% in size. A digest of the protocol:
as §4

Test [11] can be described thus: qHTS RealTime-Glo MT Cell Viability Assay in HepG2 cells - 0 hour (AID 1224889). Further: nearly all actives have a fitted effect of over 50% in size. In a few lines: as §2
A short description of test [12]: A CellTox Green Cytotoxicity Assay to monitor cytotoxicity in HepG2 cells - 8 hour (AID 1224890). Further: nearly all actives have a fitted effect of over 45% in size. Further: potency means the concentration at half of the fitted maximal effect. A digest of the protocol:
as §1

The nature of test [13]: qHTS assay to identify small molecule antagonists of the estrogen receptor alpha (ER-alpha) signaling pathway using the BG1 cell line in the presence of 0.1 nM 17-beta-estradiol - cell viability counter screen (AID 1259241). Further: nearly all actives have a fitted effect of over 40% in size. Further: potency means the concentration at half of the fitted maximal effect. In a few lines: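 Cells were plated and left 24 hr, compounds in DMSO were pinned in, 17beta-estradiol was added to 0.1 nM final, and after 22 hr CellTiter-Fluor reagent was added for 30 min before fluorescence was read.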

Test [14] is described as follows: qHTS assay to identify small molecule antagonists of the androgen receptor (AR) signaling pathway using the MDA cell line in the presence of 0.5 nM R1881 - cell viability counter screen (AID 1259242). Further: nearly all actives have a fitted effect of over 45% in size. Further: potency means the concentration at half of the fitted maximal effect. In a few lines: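 Cells seeded at 3,000/well and allowed 5 hr at 37C, 0% CO2 before compound transfer and R1881 (0.5 nM final) addition; 16 hr later, live-cell protease fluorescence indicated cytotoxicity.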

Test [15] concerns the target Estrogen receptor (Homo sapiens) (UniProt P03372). Description: qHTS assay to identify small molecule antagonists of the estrogen receptor alpha (ER-alpha) signaling pathway using the BG1 cell line in the presence of 0.1 nM 17-beta-estradiol (AID 1259244). Further: nearly all actives have a fitted effect of over 50% in size. A digest of the protocol: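 Luciferase signal from VM7Luc4E2 ERE-reporter cells, co-dosed with test compound and 0.1 nM final 17beta-estradiol for 22 h, read with ONE-Glo.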

Test [16] can be described thus: qHTS assay to identify small molecule HDAC inhibitors (AID 1259364). Further: potency means the concentration at half of the fitted maximal effect. A digest of the protocol:
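HCT-116 wt cells, 1,500/well, overnight attach. Compounds (DMSO) 2 h, 37 °C. HDAC-Glo I/II, 30 min RT. Luminescence.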

The nature of test [17]: A CellTox Green Cytotoxicity Assay to monitor cytotoxicity in HEK293 cells - 32 hour (AID 1224881). Further: nearly all actives have a fitted effect of over 40% in size. In a few lines:
as §4

Test [18] in a line: A CellTox Green Cytotoxicity Assay to monitor cytotoxicity in HepG2 cells - 0 hour (AID 1224882). Further: nearly all actives have a fitted effect of over 35% in size. In a few lines:
as §1

Test [19] is described as follows: qHTS RealTime-Glo MT Cell Viability Assay in HEK293 cells - 24 hour (AID 1224886). In a few lines: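 Reads taken at 0, 8, 16, 24, 32 and 40 h from the same wells. HEK293 cells (600/well) carried RealTime-Glo reagents from seeding, with compound added after a 5 h settle at 37 C.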
Test [20] is described as follows: qHTS assay to identify small molecule phospholipidosis (PLD) inducers (AID 1259344; active means well fitted curve in the direction sought with a large enough effect; an effect the other way counts as inactive or inconclusive). A digest of the protocol:
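Accumulated phospholipid, stained red by LipidTOX during 24 h compound treatment of HepG2 cells at 37 C, is quantified from images as pit number and intensity, normalised per cell using Hoechst-stained nuclei.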

Values without a mark were called inactive. Records with an inconclusive call do not appear. Calls of active or inactive are those of the source. Unless noted, the call rests on the fitted dose curve; in most records, active means well fitted curve in the direction sought with a large enough effect in the repeat runs; inconclusive means weak or mixed curves; inactive means no such curve, though single readings can be large; an effect the other way counts as inactive or inconclusive.

Chain of Estrogen receptor (Homo sapiens) (P03372 whole entry, looked up): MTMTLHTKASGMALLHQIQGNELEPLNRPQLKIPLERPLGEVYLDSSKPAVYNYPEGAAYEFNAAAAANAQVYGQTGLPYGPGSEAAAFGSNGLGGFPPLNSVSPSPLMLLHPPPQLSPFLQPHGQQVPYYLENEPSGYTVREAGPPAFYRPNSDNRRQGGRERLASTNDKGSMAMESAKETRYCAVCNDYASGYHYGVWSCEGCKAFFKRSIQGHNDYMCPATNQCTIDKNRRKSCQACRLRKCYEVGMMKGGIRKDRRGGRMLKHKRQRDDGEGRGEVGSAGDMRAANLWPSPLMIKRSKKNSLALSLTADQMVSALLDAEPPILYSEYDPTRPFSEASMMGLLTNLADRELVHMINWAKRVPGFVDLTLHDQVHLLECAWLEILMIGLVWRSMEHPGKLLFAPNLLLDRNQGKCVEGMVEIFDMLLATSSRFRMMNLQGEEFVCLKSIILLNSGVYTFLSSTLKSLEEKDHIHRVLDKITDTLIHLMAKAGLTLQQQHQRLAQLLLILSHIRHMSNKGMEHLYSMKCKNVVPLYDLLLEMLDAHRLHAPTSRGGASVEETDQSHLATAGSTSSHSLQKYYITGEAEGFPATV

For the compound `CC(=O)Nc1ccc(C)cc1`, the Potency entry in [1], in [3], in test [4], in test [6], in test [7] and in [9] was “inactive” in each case. Further, the Potency entry in test [10], in test [11], in [12], in test [13], in test [14] and in test [15] was “inactive” each time. Also, the Potency result in test [16] is “inactive”. Further, the compound was classed as inactive in [2], in test [5] and in [8].
For the compound `COc1ccc(N=Nc2cc(C)c(N=Nc3ccc(S(=O)(=O)O)cc3)cc2OC)cc1`, the Potency entry in test [1], in [3], in test [4], in test [17], in test [18] and in test [6] was “inactive” in each case. Moreover, the Potency entry in test [7], in test [19], in test [9], in [10], in [12] and in test [16] was “inactive” throughout. The compound was classed as inactive in [2] and in test [8]. Besides, the Potency in test [13] was 68.6 µM (active); in test [14], 48.6 µM (active).
Regarding `Cc1oc(=O)oc1CN1CCN(c2cc3c(cc2F)c(=O)c(C(=O)O)c2n3C(C)S2)CC1` (stereo unspecified), the call in test [2], in test [5], in test [8] and in test [20] was inactive. For the same compound, the Potency in test [3] and in test [12] was 0.535 µM (active) throughout. The Potency entry in [17], in [18], in test [7], in test [9], in test [10] and in test [11] was “inactive” throughout. The Potency result in [14], in [15] and in [16] was “inactive” each time.
Take `O=C(O)c1c(Cl)ccc(Cl)c1Cl`: the compound was classed as inactive in test [2], in test [5] and in test [8]. The Potency result in test [3], in [4], in [17], in test [18], in test [6] and in test [7] was “inactive” throughout. The Potency result in [9], in test [10], in test [11], in test [12], in test [13] and in [14] was “inactive” in each case. Moreover, the Potency entry in [15] and in [16] was “inactive” each time.
For `COC(/C=C(\C)CCC=C(C)C)OC`, the outcome in [2], in test [5] and in test [8] was inactive. Further, the Potency entry in test [3], in test [4], in [17], in test [6], in test [7] and in test [9] was “inactive” in each case. Besides, the Potency result in test [11], in test [12], in test [13], in test [14], in [15] and in test [16] was “inactive” each time.
`CC(=O)c1ccc(OCC(=O)N2CCCCC2)cc1`: the result in [2], in [5], in test [8] and in test [20] was inactive. Besides, the Potency entry in test [3], in [4], in test [6], in test [7], in test [9] and in test [10] was “inactive” in each case. For the same compound, the Potency entry in [11], in [12], in test [13], in [14] and in [15] was “inactive” in each case. For the same compound, the Potency in [16] was 13.3 µM (active).
With `Cc1ccccc1OCC1CO1` (stereo unspecified), the compound was called inactive in test [2], in [5] and in test [8]. Also, the Potency result in test [3], in test [4], in test [17], in [6], in test [7] and in test [19] was “inactive” each time. Further, the Potency result in test [9], in [10], in test [11], in test [12], in test [13] and in test [14] was “inactive” each time. Moreover, the Potency entry in test [15] was “inactive”.
Consider `COc1cc2c(Nc3ccc(Br)cc3F)ncnc2cc1OCC1CCN(C)CC1`, for which the result in test [2], in test [5], in test [8] and in test [20] was inactive. For the same compound, the Potency result in test [3], in [4], in [17], in [6], in test [19] and in [9] was “inactive” in each case. Further, the Potency entry in test [10], in test [11], in [12], in test [13], in test [14] and in test [15] was “inactive” throughout.
Take `Cc1cc(C)cc([N+](=O)[O-])c1`: the compound was classed as inactive in [2], in [5] and in [8]. Besides, the Potency in test [3] was 55.6 µM (active). For the same compound, the Potency result in test [17], in [7], in test [19], in test [9], in test [10] and in test [11] was “inactive” throughout. In addition, the Potency entry in test [12], in test [13], in test [14] and in [15] was “inactive” in each case.
Turning to `CCCCC(C)C(=O)O` (stereo unspecified), the compound was called inactive in test [5] and in test [8]. The Potency result in test [17], in test [7], in [19], in test [9], in [10] and in test [14] was “inactive” throughout. In addition, the Potency result in [16] was “inactive”.
Take `CCOC(=O)C(C)(C)C`: the result in [2], in test [5] and in [8] was inactive. For the same compound, the Potency entry in test [3], in [4], in test [17], in [6], in test [7] and in test [19] was “inactive” in each case. Further, the Potency result in [9], in test [10], in test [11], in test [12], in test [13] and in [14] was “inactive” each time. Also, the Potency entry in test [15] is “inactive”.
With `CN[C@@H]1[C@H](O)[C@H](NC)[C@H]2O[C@@]3(O)C(=O)C[C@@H](C)O[C@H]3O[C@@H]2[C@H]1O`, the outcome in test [2], in test [5], in [8] and in test [20] was inactive. Further, the Potency entry in [3], in [4], in test [18], in [6], in test [7] and in [9] was “inactive” each time. Besides, the Potency entry in [10], in test [11], in [12], in [14], in [15] and in [16] was “inactive” throughout.
As for `CNC(=O)C(c1ccccc1)c1ccccc1`, the compound was classed as inactive in [2], in test [5] and in test [8]. Besides, the Potency entry in test [17], in test [18], in test [7], in test [19], in test [9] and in test [10] was “inactive” throughout. Further, the Potency entry in test [11], in test [13], in test [14], in test [15] and in [16] was “inactive” throughout.
